Nrf2 ARE act – qHTS of Nrf2 Activators; AREc32 ARE-luciferase reporter (MCF7-derived line), luminescence, 24 h; 410,000 tested, 0.31% active; Potency, µM (top dose mostly 46.1 µM), usual class: activators; note: nearly all actives have a fitted effect of over 65% in size
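AREc32_Fluc, 1000 cells/well, OPTI-MEM + 5% FBS, o/n 37 deg C 5% CO2; 23 nL cpd by pin tool, 24 hr; Steady-Glo 30 min RT, luminescence.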
A549 viability – Nrf2 qHTS screen for inhibitors: counterscreen for cytotoxicity | A549 ARE-Fluc cells, CellTiter-Fluor viability, 18-24 h | Potency, µM (highest dose often 46 µM), most hits filed as inhibitors | 390,000 tested, 0.16% active | AID 504648, 2011
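Cytotoxicity counterscreen: CellTiter-Fluor fluorescence was measured in A549 ARE_Fluc cells after 18-24 h of compound exposure in a concentration series. The subsequent BugLite luminescent read reports ARE-luciferase activity.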
ClpP mod – qHTS Assay for Activators of ClpP | Potency, µM (highest dose often 57.5 µM) | purified B. subtilis ClpP, FRET peptide cleavage, 20 min | 340,000 tested, 1.9% active | ATP-dependent Clp protease proteolytic subunit (Bacillus subtilis (strain 168)), P80244; active = well fitted falling curve with a large enough effect; inconclusive = small, poorly fitted or top-dose-only effect; inactive = no such curve, though single readings can be large or run the other way; note: the source files actives as falling curves though it sought activators and does not explain the sign; nearly all actives have a fitted effect of over 65% in size
Target sequence (P80244 whole entry, looked up): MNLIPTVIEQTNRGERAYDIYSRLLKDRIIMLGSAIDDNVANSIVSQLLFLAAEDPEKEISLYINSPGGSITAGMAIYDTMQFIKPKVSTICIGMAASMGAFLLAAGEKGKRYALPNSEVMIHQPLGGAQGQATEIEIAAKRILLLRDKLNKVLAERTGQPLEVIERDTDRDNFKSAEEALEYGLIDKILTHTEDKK
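Purified B. subtilis ClpP, 10 microg/mL final in Tris/HCl pH8 with KCl, BSA, glycerol and Tween-20, cleaved an Abz/nitrotyrosine-quenched decapeptide. Fluorescence (ex 320, em 430) was read at 0 and 20 min at room temperature. Delta was normalized to 5.8 microM ADEP and DMSO/no-enzyme controls.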
Nrf2 block – Nrf2 qHTS screen for inhibitors. A549 ARE-Fluc reporter, luciferase luminescence, 18-24 h. Potency, µM (series often up to 46 µM), usual class: inhibitors. 360,000 tested, 2.1% active. AID 504444, 2011; note: nearly all actives have a fitted effect of over 60% in size
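Reporter: ARE-Fluc in A549. Exposure: 18-24 h, 37 °C, 5% CO2, 5% FBS OPTI-MEM. Readouts: fluorescent cytotoxicity (CellTiter-Fluor), then luminescent Nrf2 signal after BugLite.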
miR-21 reporter – qHTS Assay for Modulators of miRNAs and/orActivators of miR-21; Potency, µM (top dose mostly 38.3 µM), usual class: activators; 340,000 tested, under 10 active; HeLa miR-21 FLuc reporter, luciferase, 48 h;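 note: miR-21 action dims this reporter so a rising signal means less miR-21 action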
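HeLa cells stably expressing CMV-driven firefly luciferase with a downstream miR-21 binding sequence, endogenously expressing miR-21, were treated with titrations (up to about 40uM final) for 48 hours at 37 degree Celsius. Luciferase luminescence was read after lysis.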
IL-2 act – qHTS of IL-2 Activators. IL-2 activation reporter assay, cell-based qHTS; stimulated with anti-CD3/CD4/CD28 beads; in transgenic mouse T cells. activation, % (series mostly up to about 46 µM). 360,000 tested, 0.065% active. AID 652025, 2013; in the data active = activation above about 50%; inconclusive = mostly about 30% to 49%
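First, unstimulated transgenic mouse T cells were exposed to compound for 60 min. Next, anti-CD3/anti-CD4-coated beads with anti-CD28 were added. Finally, after 18 h at 37 degrees C, EGFP and DsRed were imaged.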
Each line names hits and unclear results; the compound was inactive in the other large screens. The list is not random: actives were taken first. Their share in the collection is about 3.7%. Unless noted, calls come from the whole dose curve; as a rule, active = well fitted curve in the direction sought with a large enough effect; inconclusive = small, poorly fitted or top-dose-only effect, or another doubt; inactive = no such curve, though single readings can be large; an effect the other way counts as inactive or inconclusive.

Clc1ccc2[nH]c3c(NCCCN4CCOCC4)ncnc3c2c1	ClpP mod 20µM
Cn1c(=O)c2nc(SCC(=O)Nc3cc(Cl)ccc3Cl)n(C)c2n(C)c1=O	none (no result: Nrf2 block, IL-2 act)
c1ccc(OCCNc2nc(NCC3CC3)nc3cc(-c4ccccc4)sc23)cc1	ClpP mod 25µM (no result: A549 viability, Nrf2 block, miR-21 reporter)
CCCC1=Nc2cc(C(=O)NCCCOCC)ccc2Sc2ccccc21	A549 viability inconclusive
Cc1c(C(=O)N2CCN(c3ccc([N+](=O)[O-])cc3)CC2)sc2ncn(CC(=O)N3CCOCC3)c(=O)c12	Nrf2 block inconclusive (no result: ClpP mod)
COc1ccc(CCNC(=O)C(=O)NCC(c2cccs2)S(=O)(=O)c2ccccc2)cc1 (stereo unspecified)	none (no result: Nrf2 block, IL-2 act)
COc1ccc(N2CCN(C(=O)c3ccc(COc4ccc([N+](=O)[O-])cc4)o3)CC2)cc1	Nrf2 block 23µM
Cc1cc(OC(C)C(=O)N2CCN(CCc3ccccn3)CC2)ccc1Cl (stereo unspecified)	none (no result: IL-2 act)
CC1=Nc2cc(C(=O)NCCCOC(C)C)ccc2Sc2ccccc21	none (no result: ClpP mod)
CN1CCc2c(sc(NC(=O)c3ccc([N+](=O)[O-])o3)c2C(N)=O)C1	A549 viability 21µM, Nrf2 block inconclusive
CCOc1ccc(N(C(=O)CNC(=O)c2ccco2)C(C(=O)NC2CCCC2)c2cccnc2)cc1 (stereo unspecified)	none (no result: ClpP mod)
O=C(Cn1c2ccccc2c2nc3n(c(=O)c21)CCS3)Nc1ccccc1C(F)(F)F	none (no result: ClpP mod)
CCOC(=O)N1CCN(C(=O)c2cc(COc3ccc4ncccc4c3)on2)CC1	Nrf2 block 18µM, miR-21 reporter inconclusive (no result: ClpP mod)
COCc1ccc(-c2c(-c3ccsc3)oc(=O)c3cc(OC)c(OC)cc23)cc1	ClpP mod 32µM, Nrf2 block inconclusive (no result: miR-21 reporter)
CNC(=S)N(CCc1c(C)[nH]c2ccc(C)cc12)Cc1ccco1	none
CCOCCCn1c(=N)c(C(N)=S)cc2c(=O)n3cccc(C)c3nc21	A549 viability inconclusive, ClpP mod 28.2µM
C=Cc1ccc(Cn2c(C(=O)O)c(CNCCc3ccccc3)c3ccc(C)cc32)cc1	A549 viability inconclusive, Nrf2 block inconclusive, miR-21 reporter inconclusive (no result: IL-2 act)
O=C1N(Cc2cccc(Cl)c2)C[C@@H]2C[C@@H](c3cccn3-c3cccnc3)N3CCC[C@@]123	Nrf2 block 21µM (no result: ClpP mod)
Cc1c(SCCO)c(=O)[nH]c2cc3c(cc12)OCO3	ClpP mod 25µM
COc1ccc(Oc2c(Cl)cnn(-c3ccc(C)cc3)c2=O)cc1	Nrf2 ARE act 12.6µM (no result: Nrf2 block)
Clc1cccc(Cl)c1C[n+]1ccc2ccccc2c1	Nrf2 block 6.51µM
CC(=O)N1CCC2(CC1)C/C(=N\NC(=S)Nc1ccccc1C)c1cc(O)ccc1O2	none
CCC(=O)Nc1ccc2ccccc2c1	none
CC1Cc2cc(S(=O)(=O)NCc3ccc(N(C)C)cc3)ccc2N1C(=O)C1CCC1 (stereo unspecified)	Nrf2 block 23µM (no result: IL-2 act)
O=C(NC1CC1)c1cc(-c2ccco2)nc2ccccc12	Nrf2 ARE act 13µM (no result: ClpP mod)
O=C1CCCN1CCCNc1ncnc2c1[nH]c1ccc(Cl)cc12	ClpP mod 25µM
Cc1ccn2c(Nc3ccccc3C)c(-c3ccccn3)nc2c1	A549 viability inconclusive, Nrf2 block inconclusive
Cc1nn(C)cc1[C@@H]1C[C@H]2CN(Cc3cccc(Cl)c3)C(=O)[C@]23CCCN13	none (no result: ClpP mod)
O=C1S/C(=C\C=C\c2ccco2)C(=O)N1c1ccccc1	Nrf2 ARE act 8.91µM (no result: ClpP mod)
CCCc1nc2ccccc2c(=O)n1N	none
Cc1ccn2cc(-c3cnoc3C)nc2c1	ClpP mod 14µM
COc1ccc(C2CC(C(F)(F)F)n3nc(C(=O)NCc4c(C)nn(C)c4C)c(Cl)c3N2)cc1 (stereo unspecified)	Nrf2 block 21µM
O=c1[nH]c2ccccc2nc1NCCN1CCOCC1	ClpP mod 32µM (no result: Nrf2 block)
COc1ccc(-c2oc(=O)c3cc(OC)c(OC)cc3c2-c2cc(F)cc(OC)c2)cc1	ClpP mod 20µM, Nrf2 block inconclusive (no result: miR-21 reporter)
CCN1c2ccccc2-c2nc(SCC(=O)NCc3ccccc3)ncc2S1(=O)=O	none (no result: IL-2 act)
O=[N+]([O-])c1ccc(Cl)c(/C=N/N2CCN(c3ccccc3)CC2)c1	Nrf2 ARE act 13µM
Cc1cc(CN(C)C)c(O)c(C2(C)CCCCC2)c1	ClpP mod 22µM
Cc1ccc(CN2COc3c(Cl)cc4c(-c5ccccc5)cc(=O)oc4c3C2)cc1	Nrf2 block inconclusive (no result: IL-2 act)
CC(C)NC(=O)C1=CC(c2ccc3c(c2)OCO3)=NS(=O)(=O)N1C	Nrf2 block inconclusive (no result: IL-2 act)
Clc1ccc(/C=N/Nc2ccccn2)cc1	Nrf2 ARE act inconclusive, Nrf2 block inconclusive (no result: ClpP mod)
CCc1ccc(NC(=O)c2ccc3[nH]c(C)c(C)c3c2)cc1	Nrf2 block inconclusive (no result: IL-2 act)
O=C(NCCCc1cnc[nH]1)NCCCN(Cc1ccc(Cl)c(Cl)c1)c1ccc(Br)cn1	none (no result: Nrf2 ARE act, ClpP mod, miR-21 reporter, IL-2 act)
COc1ccc(C(=O)N2CCCc3ccccc32)cc1	none (no result: Nrf2 block)
COC(=O)c1ccc(S(=O)(=O)N2CCCN(Cc3ccc(F)cc3)CC2)n1C	Nrf2 block 13µM
Nc1c(C(=O)Nc2ccccc2Br)sc2nc(-c3cccs3)ccc12	Nrf2 ARE act inconclusive, ClpP mod 32µM (no result: IL-2 act)
O=C(COC(=O)c1ccccc1-n1cnnn1)c1ccccc1	none (no result: ClpP mod, miR-21 reporter)
